The results in this text go back to the OligoGym collection.
Note: reference of the scale not given here.

The first assay deals with NCAPG2. Put plainly: pooled miR-30 sensor sort-seq; sequence = guide strand. The following applies: shRNA.
With TTTACCTGCATTAATAACCAGG, the sensor-assay potency score (higher = more potent) is -0.888.
As to TTCTGAGCAGAACTTGTGCTGA, the sensor-assay potency score (higher = more potent) is -0.264.
The sequence TTGATGGTGAAAGTAACTCAGA came in with a sensor-assay potency score (higher = more potent) of -1.15.
With TAAGCAATGACGAATAACGTGA, the sensor-assay potency score (higher = more potent) is 0.14.
TAGAACTCTGTAGTTTTCGTTC yielded a sensor-assay potency score (higher = more potent) of -0.463.
Turning to TTCAATGCTATCCTCTTCCAAA, the sensor-assay potency score (higher = more potent) is -0.814.
Turning to TATAATAACACATTCCAGTAGG, the sensor-assay potency score (higher = more potent) is -0.388.
In the case of TTAGTCTCCAGACTCCTCCTTA, the sensor-assay potency score (higher = more potent) was found to be 0.238.

The target of another assay is NCF1. The assay is described as above. Particulars: shRNA.
TTCCGCTTGGTGCTCTCGCTGC gave a sensor-assay potency score (higher = more potent) of -1.
TCTGACAGAACCACCAACCGCT showed a sensor-assay potency score (higher = more potent) of 0.511.
TTTTTTGTCTGGTTGTCCGTGG had a sensor-assay potency score (higher = more potent) of 0.905.
The sequence TTCATCTGACAGAACCACCAAC returned a sensor-assay potency score (higher = more potent) of -0.468.
For the sequence TTATGGAACTCGTAGATCTCGG, the sensor-assay potency score (higher = more potent) was -0.843.
The sequence TTTTGCAGGTACATGGACGGGA registered a sensor-assay potency score (higher = more potent) of 0.437.
For the sequence TTGGTGCTCTCGCTGCAGCGGT, the sensor-assay potency score (higher = more potent) was -1.07.
The same measure, in the same setting: for TTTGTCTGGTTGTCCGTGGGGA the value was 0.0821.
On the same count and under the same terms, for TAGATCTCGGTGAAGCGCCGGT the value was 0.272; for TAAGGTTTTATGGAACTCGTAG, 0.251.
On the same count and under the same terms, in the case of TGGAACTCGTAGATCTCGGTGA it was 0.128.
In the case of AACATGTACACATAGTGCTGGC, the sensor-assay potency score (higher = more potent) was -0.578.

The next assay concerns the target NCR3. Described as above. Particulars: shRNA.
In the case of ATGTTCTTTCTCCACCACCAGC, the sensor-assay potency score (higher = more potent) is -2.11.
In turn, TTTGCCCTGGTAATAGACGGTG registered a sensor-assay potency score (higher = more potent) of -0.728.
Same read-out and setting: for ACTCTGCACACGTAGATGCTGG the value was -1.18.
On the same count and under the same terms, in the case of TATTGGGTGAATGACAGTGTTC it was -1.59; in that of TGGAACCACCTCATCTCGGAAC, -1.16.
TAGCTGAGGATGTTCTTTCTCC gave a sensor-assay potency score (higher = more potent) of -0.477.
Still for that read-out and setting: in the case of TCTCGGAACCACGTGACGGAGC it was -0.976; in that of AAGCTGACAGCATAGAATCCAG, -0.853.
Consider TTCCAGGTCAGACATTTGCCCT, for which the sensor-assay potency score (higher = more potent) was -1.63.
Turning to TCTTTCTCCACCACCAGCCGAG, the sensor-assay potency score (higher = more potent) is -1.09.
In turn, TTCTTTCTCCACCACCAGCCGA yielded a sensor-assay potency score (higher = more potent) of -1.65.
Turning to TCCAGGTCAGACATTTGCCCTG, the sensor-assay potency score (higher = more potent) was -1.34.

In a further assay the target is NCSTN. The assay is described as above. The following applies: shRNA.
Sequence TCAGCCTGAACTGTGTCGCTGA gave a sensor-assay potency score (higher = more potent) of 0.319.
Same read-out and setting: for TTCCACTGTATTTCTCTGCAGT the value was 0.342; for TCGAGCTCGAAGAAATCGCTGC, 0.0428; for TTAAACAGGAGCAAGAAGCTTC, -0.218.
In turn, TACTGTACAACATAAGTGGTGT showed a sensor-assay potency score (higher = more potent) of 0.405.
Consider TATATCTTCCTCTCCACTGAGT, for which the sensor-assay potency score (higher = more potent) was -0.425.
Same read-out and setting: in the case of TAGCATGCTCCACACATTGTAA it was -1.37; in that of TTGGAGTAAACACCAAACCCAT, -1.26.
